# Test results taken from PubChem BioAssay AID686978 (National Center for Advancing Translational Sciences (NCATS), 2013).
# The campaign covered roughly 420,000 compounds. About 64,000 (15%) were called active. Roughly 27% stayed inconclusive and do not appear here. Calls come from the whole dose curve; as a rule, active = well fitted inhibition curve with a large enough effect; inconclusive = small, poorly fitted or top-dose-only effect; inactive = flat fitted curve, though single readings scatter. These entries were drawn from the full list.
# Assay: qHTS for Inhibitors of human tyrosyl-DNA phosphodiesterase 1 (TDP1): qHTS in cells in absence of CPT; note: nearly all actives have a fitted effect of over 55% in size
# Conditions: DT40 Tdp1-/- hTDP1 cells, no CPT, ATP luminescence, 48 h; activity change, negative = growth inhibition: at 46.2 µM (top of the series)
# Method in brief: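 Luminescent ATP content (CellTiter-Glo) served as the growth readout. Knockout chicken DT40 cells expressing human TDP1 were exposed to compounds without camptothecin for a minimum 48 hr at 37 °C.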
# % is set by controls: 0 for no effect and ±100 for the full control effect; potency is the fitted concentration of half-maximal effect.
Compound,"activity change, negative = growth inhibition",Potency
C=CCNC(=S)/N=c1/ccccn1Cc1ccccc1,,1.84 µM (active)
O=C(NC(C(=O)NCCN1CCOCC1)C12CC3CC(CC(C3)C1)C2)C1CCCCC1 (stereo not given),-11.2% (inactive),
C=C(C)CSc1nnc(-c2ccc(C)cc2)n1N,-3.9% (inactive),
CC1CN(CC(=O)NC(C)c2ccccc2)CC(C)O1 (stereo not given),3.41% (inactive),
NC(=O)C1CCN(C(=O)c2cn(-c3ccccc3)nc2-c2cccnc2)CC1,-4.22% (inactive),
CN1C(=O)[C@H]2[C@@H](C3CC3)N3C(=O)CN(Cc4ccccc4)C(=O)[C@@]3(C)[C@H]2C1=O,2.76% (inactive),
O=C(COC(=O)[C@H](Cc1ccccc1)NC(=O)c1cccs1)Nc1cc(F)ccc1F,-8.16% (inactive),
Cc1c(C(=O)N(C)C)sc2c1c(=O)n(-c1ccc(F)cc1)c(=O)n2CC(=O)N(C)c1ccccc1,-0.482% (inactive),
CC(C)(C)OC(=O)C[C@@H]1C/C=C\C[C@@H](CC(=O)N[C@H](CO)Cc2ccccc2)C(=O)NC[C@@H](c2ccccc2)OC1=O,,20.6 µM (active)
COc1ccc(CCNS(=O)(=O)c2ccc(Cl)s2)cc1OC,-25.5% (inactive),
CN(C)c1ccc(CSc2ccccc2)cc1,-5.38% (inactive),
CCOc1ccccc1C(=O)Nc1ccc(S(=O)(=O)N2CCCCC2c2cccnc2)cc1 (stereo not given),,18.4 µM (active)
O=Cc1c(Cl)cccc1Cl,-0.244% (inactive),
OCC[C@H]1C[C@@H](O)[C@H](O)[C@]2(OCCCc3ccccc32)O1,-26.6% (inactive),
Cc1ccc(S(=O)(=O)N2CCCCC2)cc1NC(=O)[C@@H]1CCCN1C(=O)c1cccs1,14.1% (inactive),
COC(c1ccccc1)c1nnc(CCC(=O)N2CCN(CCOc3ccccc3)CC2)o1 (stereo not given),-28.4% (inactive),
CN(CCc1ccccn1)C(=O)c1ccc(OC2CCN(Cc3ccccn3)CC2)cc1,-9.13% (inactive),
O=C(NCCC1CCCCN1S(=O)(=O)c1ccc(Cl)cc1)C(=O)NCc1ccco1 (stereo not given),,14.6 µM (active)
Cc1noc(C)c1NC(=O)N(C)C[C@@H]1Oc2cc(Br)ccc2S(=O)(=O)N([C@@H](C)CO)C[C@H]1C,-2.38% (inactive),
CCOC(=O)c1ccc(N2C(=O)CC(N3CCN(C(=O)c4ccccc4)CC3)C2=O)cc1 (stereo not given),18.9% (inactive),
CC(=O)c1ccc(NC(=O)C(C)OC(=O)c2ccc(NS(=O)(=O)c3ccc4[nH]c(=O)[nH]c4c3)cc2)cc1 (stereo not given),8.98% (inactive),
COc1ccc2[nH]c3c(c2c1)CCN1C(=O)C(CC(=O)NCc2cccc(C(F)(F)F)c2)C[C@H](C(=O)N2CCOCC2)[C@@]31C (stereo not given in full),-25.2% (inactive),

Compound,"activity change, negative = growth inhibition",Potency
O=C(COc1ccc2ccc(=O)oc2c1)NCC(O)c1ccccc1 (stereo not given),17.9% (inactive),
Cc1cc(C)cc(OCC(=O)Nc2nc3ccc([N+](=O)[O-])cc3s2)c1,-24.8% (inactive),
CCN(c1ccccc1)S(=O)(=O)c1cccc(C(=O)O)c1,11.1% (inactive),
NC(=O)N1CCc2ccccc21,-7.26% (inactive),
O=C(O)COc1nsnc1N1CCOCC1,-2.57% (inactive),
CSc1nc(C)cc(SC(C(C)=O)C(=O)Nc2ccccc2)n1 (stereo not given),-1.76% (inactive),
COCCNC(=O)C1CCN(S(=O)(=O)c2ccc3c(c2)OCCO3)CC1,2.49% (inactive),
COc1ccc(N2CCN(S(=O)(=O)c3cc4c5c(c3)C(C)C(=O)N5CCC4)CC2)cc1 (stereo not given),-23.2% (inactive),
CCOc1cc(CO)ccc1OCC(=O)N1CCCCC1,3.17% (inactive),
CCOC(=O)N1CCC(c2cc(=O)n(-c3ccccc3)[nH]2)CC1,-26.9% (inactive),
C#CCOCCOCCOCCNc1nc(N2CCN(C(=O)Cn3cc(CCO)nn3)CC2)nc(N2CCN(C(=O)Cn3cc(CCCN=C(N)N)nn3)CC2)n1,-0.16% (inactive),
CCc1ccccc1NC(=O)[C@@H]1CCC(=O)N1C1OC(=O)c2c1ccc(OC)c2OC (stereo not given in full),4.6% (inactive),
CCOc1ccc(C(=O)COC(=O)c2ccc(-n3cnnn3)cc2)cc1,7.34% (inactive),
CCc1ccc(-n2c(SCc3cc(=O)n4cc(Br)ccc4n3)nc3[nH]ncc3c2=O)cc1,,20.6 µM (active)
CCCOC(=O)c1[nH]c2c(c1C)C(=O)CC(c1cccs1)C2 (stereo not given),,0.58 µM (active)
COc1ccc(NC(=O)c2sc(N)nc2-c2ccccc2)cc1,19.9% (inactive),
Cn1cnc(S(=O)(=O)N2C[C@@H](O)COC[C@@H]3O[C@H](CC(=O)NC4CCC4)CC[C@H]32)c1,-4.51% (inactive),
COCC(C)NC(=O)CSc1nc2nn(-c3ccccc3)c(=O)c-2c2n1CCCCC2 (stereo not given),-22.2% (inactive),
N#Cc1ccccc1NC(=O)c1ccc2c(c1)OCO2,-7.95% (inactive),
CCCCN(C(=O)CCNC(=O)NC12CC3CC(CC(C3)C1)C2)c1c(N)n(CCCC)c(=O)[nH]c1=O,-21.6% (inactive),
CCNC(=O)CCc1nc(-c2ccc(C)cc2)no1,-26.5% (inactive),
NC(=O)C1CCCN(CC(=O)N2CCN(c3ccccc3)CC2)C1 (stereo not given),-12.2% (inactive),

Compound,"activity change, negative = growth inhibition",Potency
C=CCCC(=O)Nc1nc(C)c(-c2csc(Nc3ccc(Cl)cc3)n2)s1,,13 µM (active)
CCOc1cccc2cc(-c3cn4c(n3)sc3cc(C)ccc34)c(=O)oc12,0.207% (inactive),
Cc1ccc(CCC(=O)Nc2ncc(Cc3cc(Cl)ccc3Cl)s2)o1,,0.58 µM (active)
CC(=O)NC(Cc1c[nH]c2ccccc12)C(=O)O (stereo not given),-0.64% (inactive),
O=C(O)c1ccccc1-c1ccccc1C(=O)Nc1ccccc1Br,15.2% (inactive),
COc1ccc(C(=O)CN2C(=O)NC(C)(c3ccc(C)cc3)C2=O)cc1OC (stereo not given),-4.31% (inactive),
Cc1ccc(/C=C/C(=O)OCC(=O)NCc2ccc(Cl)cc2)o1,8.3% (inactive),
O=C(Nc1nnc(C2CC2)s1)c1ccccn1,,16.4 µM (active)
Cc1ccc(Cc2c(-c3ccco3)nc3ccc(Cl)cn23)cc1,,11.6 µM (active)
Cc1nc(SCc2ccc(F)cc2)c([N+](=O)[O-])[nH]1,-10.3% (inactive),
O=C(OCc1cn([C@H]2C[C@H](c3ccccc3)N(C(=O)c3cccs3)C[C@@H]2O)nn1)c1ccccc1,,18.4 µM (active)
O=C(COC(=O)/C=C/c1cccs1)NC1CCCCC1,16.1% (inactive),
CN(C)/C=C/C(=O)c1ccccc1F,2.39% (inactive),
Cc1ccc(S(=O)(=O)N2CC(C)N(S(C)(=O)=O)C2)cc1 (stereo not given),-1.31% (inactive),
CC1CCCCC1NC(=O)COC(=O)Cc1ccc(Cl)cc1 (stereo not given),13.6% (inactive),
CCOC(=O)N/N=C1\CC(C)S(=O)(=O)c2ccc(Cl)cc21 (stereo not given),-29.5% (inactive),
CCOc1ccccc1NC(=O)C1CCC(CNc2c(N3CCOCC3)c(=O)c2=O)CC1 (stereo not given),-11.8% (inactive),
O=C(OC12CC3CC(CC(C3)C1)C2)c1ccc(NCc2cc(O)ccc2O)cc1,,1.64 µM (active)
COc1cc(CNCc2ccc3c(c2)OCO3)c([N+](=O)[O-])cc1OC,-21.4% (inactive),
Cc1ccc(NC(=O)CN2c3ccccc3S(=O)(=O)c3ccccc32)cc1F,,18.4 µM (active)
Cc1cccc(C(=O)Nc2nnc(Cc3c[nH]c4ccccc34)s2)c1,-23.7% (inactive),
